# PubChem BioAssay AID376 (PDSP, 2006)
# The whole screen tested about 2,000 compounds, of which about 250 (12%) were called active. The sample as a whole holds a higher share of actives than the screen did. Values without a mark were called inactive. No stated cut-off is given here; in the data, active means hERG blockade below about -20% or above about 20%; inactive means in between.
# Target: Voltage-gated inwardly rectifying potassium channel KCNH2 (Homo sapiens) (UniProt Q12809)
# Test: modulators of KCNH2 ion channel function, cellular (AID 376);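 further: 0% = buffer alone and 100% = reference blocker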
# Conditions: hERG-expressing cells, channel activity single-concentration screen; concentration not given here
# Sequence of Voltage-gated inwardly rectifying potassium channel KCNH2 (Homo sapiens) (Q12809 whole entry, looked up): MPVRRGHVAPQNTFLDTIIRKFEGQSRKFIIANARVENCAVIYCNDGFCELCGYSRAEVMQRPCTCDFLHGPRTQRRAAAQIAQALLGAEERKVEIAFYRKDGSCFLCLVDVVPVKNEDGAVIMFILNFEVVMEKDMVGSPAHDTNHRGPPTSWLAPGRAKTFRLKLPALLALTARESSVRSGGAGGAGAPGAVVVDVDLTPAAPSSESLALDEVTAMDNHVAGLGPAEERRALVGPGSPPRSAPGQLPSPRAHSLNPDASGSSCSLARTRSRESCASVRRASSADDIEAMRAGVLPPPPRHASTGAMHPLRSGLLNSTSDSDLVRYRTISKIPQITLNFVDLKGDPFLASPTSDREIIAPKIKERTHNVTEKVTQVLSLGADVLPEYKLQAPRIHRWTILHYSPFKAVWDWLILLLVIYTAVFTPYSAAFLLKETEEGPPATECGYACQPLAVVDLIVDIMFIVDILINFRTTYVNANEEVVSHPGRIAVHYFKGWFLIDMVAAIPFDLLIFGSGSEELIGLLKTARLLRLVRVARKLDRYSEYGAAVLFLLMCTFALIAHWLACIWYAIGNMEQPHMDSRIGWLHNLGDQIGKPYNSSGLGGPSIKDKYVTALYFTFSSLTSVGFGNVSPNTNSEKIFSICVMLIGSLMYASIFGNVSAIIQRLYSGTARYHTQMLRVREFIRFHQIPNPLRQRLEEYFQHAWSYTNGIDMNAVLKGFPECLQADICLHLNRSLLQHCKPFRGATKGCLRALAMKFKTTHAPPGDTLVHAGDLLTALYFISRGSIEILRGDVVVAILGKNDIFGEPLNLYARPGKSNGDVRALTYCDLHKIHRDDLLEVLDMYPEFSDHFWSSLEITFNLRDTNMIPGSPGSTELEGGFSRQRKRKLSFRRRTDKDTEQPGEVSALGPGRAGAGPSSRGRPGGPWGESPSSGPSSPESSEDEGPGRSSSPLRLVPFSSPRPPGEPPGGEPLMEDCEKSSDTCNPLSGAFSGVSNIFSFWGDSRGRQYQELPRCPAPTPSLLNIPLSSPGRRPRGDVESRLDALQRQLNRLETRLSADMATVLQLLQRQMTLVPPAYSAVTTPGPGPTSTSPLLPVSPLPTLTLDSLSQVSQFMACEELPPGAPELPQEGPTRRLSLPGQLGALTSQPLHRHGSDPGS
row,SMILES,hERG blockade
1,O=C(NN=Cc1ccc2c(c1)CCC2)c1ccccc1O,7.38%
2,CC1OC(O)C(O)C(O)C1O (centres undefined),8.47%
3,S=c1nc[nH]c2c1ncn2Cc1ccco1,-15.9%
4,CN1CCCN(C)C1c1cc([N+](=O)[O-])ccc1O,11.9%
5,N=C(N)SCc1cc(Cl)cc(Cl)c1O,12.3%
6,CN(C)CCC(=O)C1(O)CCC2C3CC=C4CC(O)CCC4(C)C3CCC21C (centres undefined),2.46%
7,Cc1[nH]c2c(C)ccc(C)c2c1CC(=O)O,-7.4%
8,O=CNc1ncn[nH]1,-3.79%
9,N=C1C(O)C2(I)c3ccccc3N3C(=N)C(O)C4c5ccccc5N1C4C32 (centres undefined),35.8% (active)
10,O=C(O)CCCc1ccc2ccc3ccccc3c2c1,8.7%
11,Cn1c(=S)c2[nH]c(SCCN3C(=O)c4ccccc4C3=O)nc2n(C)c1=O,13.4%
12,CN(C)CCCn1cnc2cc(Cl)c(Cl)cc21,5.34%
13,CN(C)Cc1nsc(N(C)C)n1,2.33%
14,CC(C)=CCNc1ncnc2nc[nH]c12,-6.5%
15,OC(CCN1CCCCC1)(c1ccccc1)c1ccccc1,11.6%
16,Fc1cccc(F)c1C(Nc1nncs1)Nc1nncs1,-2.76%
17,CC(CCC(=O)O)C1CCC2C3C(O)CC4CC(O)CCC4(C)C3CC(O)C12C (centres undefined),5.61%
18,C[N+](C)(N)Cc1nc(-c2ccc(Cl)cc2)no1,1.91%
19,CCCCNc1nc(SC)nc2nc[nH]c12,6.48%
20,CC(=O)Nc1ccc2c(c1)C(=Nc1ccc(C(=O)O)cc1)c1ccccc1-2,19.5%
21,CC(CC(N)C(=O)O)C(=O)O (centres undefined),1.62%
22,Cc1ccc(C(C#N)=Cc2cccc([N+](=O)[O-])c2)cc1,11.7%
23,COc1ccc2c(=O)cc(-c3ccncc3)oc2c1OC,72.1% (active)
24,COC1C=COC2(C)Oc3c(C)c(O)c4c(O)c(cc(O)c4c3C2=O)NC(=O)C(C)=CC=CC(C)C(O)C(C)C(O)C(C)C(OC(C)=O)C1C (centres undefined),8.1%
25,O=S(=O)(O)c1cc(S(=O)(=O)O)c2c(N=Nc3cccc4ccccc34)c(O)ccc2c1,14.2%

row,SMILES,hERG blockade
1,CS(=O)(=O)c1ccc(C=NNC(N)=S)cc1,-0.277%
2,O=C(O)CCc1c2ccc(=O)c(O)c-2oc2c(O)c(O)ccc12,6.94%
3,NS(=O)(=O)c1cc2c(cc1Cl)=NC(CCC(=O)O)=NS=2(=O)O,-4.14%
4,CCc1ccc2c(c1)N(CC(C)CN(C)C)c1ccccc1S2 (centres undefined),25.4% (active)
5,N=C(N)SCc1cccc2c(=O)cc(-c3ccccc3)oc12,44.3% (active)
6,O=C(O)C(Sc1ccc(Cl)cc1)Sc1ccc(Cl)cc1,-7.17%
7,COC(=O)CCC(C)C1CCC2C3CCC4CC(O)CCC4(C)C3CCC12C (centres undefined),3.2%
8,O=C1CN2CCN(CC2)CC(=O)Nc2ccc(cc2)S(=O)(=O)c2ccc(cc2)NC(=O)CN2CCN(CC2)CC(=O)Nc2ccc(cc2)S(=O)(=O)c2ccc(cc2)N1,6.34%
9,Cc1cccc(CNc2ncnc3[nH]ncc23)c1,-7.57%
10,CN1CCC(CN2c3ccccc3Sc3ccccc32)C1 (centres undefined),42.9% (active)
11,O=C(O)C1CCCN1 (centres undefined),5.2%
12,Cc1[nH]c2ccccc2c1-c1cc(-c2cc(-c3c(C)[nH]c4ccccc34)on2)no1,-7.59%
13,CC(N)(Cc1c[nH]c2ccccc12)C(=O)O (centres undefined),-24.5% (active)
14,CN1CCN(CCCN)CC1,-1.63%
15,CC(=O)Nc1ccc(S(=O)(=O)N=S(C)C)cc1,14.2%
16,OC1CC2CCC(C1)N2CCCN1c2ccccc2Sc2ccc(Cl)cc21 (centres undefined),89.8% (active)
17,CNCC(Cl)=NS(=O)(=O)c1ccc(C)cc1,2.08%
18,CC(C)c1cc(C(F)(F)F)nc(NNc2nc(C(C)C)cc(C(F)(F)F)n2)n1,7.39%
19,NC(N)=NC(CC(=O)O)c1ccccc1 (centres undefined),10.4%
20,CC1=NCC[N+]1(CCc1ccccc1)Cc1ccccc1 (centres undefined),13.6%
21,CC1=C(CCC(C)CO)OC2CC3C4CCC5CC(O)CCC5(C)C4CC(=O)C3(C)C12 (centres undefined),-6.35%
22,Cn1c(=O)c2c(ncn2CN2CCN(Cn3cnc4c3c(=O)n(C)c(=O)n4C)CC2)n(C)c1=O,0.775%
23,C[n+]1cccc(C=Cc2ccc3cccc(O)c3n2)c1,48.1% (active)
24,COc1cccc(CSCC(=O)O)c1,3.08%
25,O=C(c1ccccc1)C(Nc1ccc2ccccc2c1)c1ccccc1 (centres undefined),25.3% (active)

row,SMILES,hERG blockade
1,O=C(O)CSc1nnc2c3ccccc3c3ccccc3c2n1,-2.16%
2,CN(C)c1ccc(C(C#N)N2CCCN(C(C#N)c3ccc(N(C)C)cc3)C2c2ccc(N(C)C)cc2)cc1 (centres undefined),6%
3,CN1CCN(CCCNN)CC1,-5.53%
4,Cc1ccc2ccccc2c1CSc1nc(N)nc2c1ncn2CC(C)C,13.9%
5,O=C(c1no[n+]([O-])c1C(=O)c1csc2ccccc12)c1csc2ccccc12,18.4%
6,Cc1cc(CN2CCCCC2)c(O)c(CN2CCCCC2)c1,8.76%
7,O=C(O)c1cscc1Cc1cccs1,-9.17%
8,O=C1C=C(N2CCN(c3ccccn3)CC2)C(=O)c2c(O)ccc(O)c21,23.2% (active)
9,N=C(N)SCc1nc(-c2ccc(Cl)cc2)no1,-25.1% (active)
10,CC(C)C1OC(=O)C=CC=CC=CC=CC=CCC(O)C(C)C(O)CC(O)CC(O)CC(O)CC(O)CC(O)CC(O)C=CC1C (centres undefined),5.61%
11,CN(C)Cc1cc(Cl)c(O)c(CN(C)C)c1,1.1%
12,CCOc1ccc2c(ccc(C=Cc3cc(C)c4cccnc4c3O)[n+]2C)c1,37% (active)
13,CC1(C)SC2C(C(=O)O)N=C(Cc3ccccc3)N2C1C(=O)O (centres undefined),4.53%
14,C[N+](C)(C)CC(=O)NN=Cc1c(O)ccc2ccccc12,-4.06%
15,CSc1ccc(NC(=O)C2CCCCC2C(=O)O)cc1 (centres undefined),10.7%
16,O=C(O)c1cncc(C(=O)O)c1,3.7%
17,O=C(O)C=C(C(=O)O)C12CCN3CC4=CCOC5CC(=O)NC1C5C4CC32 (centres undefined),20.4% (active)
18,CN(C)CCC(C(=O)C(C)(C)C)c1ccccn1 (centres undefined),-9.42%
19,O=C(O)c1ccccc1CN1CCCC(C(=O)O)C1 (centres undefined),-4.8%
20,Oc1cc(O)c2c(c1)OC(c1ccc(O)c(O)c1)C(OC1(c3cc(O)c(O)c(O)c3)Oc3cc(O)cc(O)c3C(O)C1O)C2 (centres undefined),-3.37%
21,NC(=O)CC(N)c1nn[nH]n1 (centres undefined),-2.74%
22,COc1ccc(C(=O)CCN(C)C)c2ccccc12,7.02%
23,CC(C)(C)c1c2c(c(C(C)(C)C)c3c1OCN(Cc1ccccc1)C3)OCN(Cc1ccccc1)C2,23.8% (active)
24,O=C(O)CC(=Cc1ccccc1)C(=O)O,-18.3%
25,Nc1ncnc2c1ncn2C1OC(C(=O)OCCO)C(O)C1O (centres undefined),1.37%

row,SMILES,hERG blockade
1,c1ccc2c(c1)-c1nc3ccccc3cc1C2N1CCOCC1 (centres undefined),-9.86%
2,O=C(O)C1C2OC(C(Br)C2Br)C1C(=O)O (centres undefined),-2.82%
3,CCN(CC)CC(O)c1ccc2ccc3ccccc3c2c1 (centres undefined),-73.4% (active)
4,CCN1CCC(O)(C(C(=O)O)c2ccccc2)CC1 (centres undefined),4.76%
5,CC(=NO)c1ccc2cc(Br)c3ccccc3c2c1,61.6% (active)
6,CN(CCC(=O)O)S(=O)(=O)c1ccccc1,-22% (active)
7,O=C(O)C12CC3(C(=O)O)CC(C(=O)O)(CC(C(=O)O)(C1)C3=O)C2=O,-1.77%
8,C=C(Br)CN(C)CC(=C)Br,-27.2% (active)
9,Nc1ccn(C2OC(COP(=O)(O)O)C(O)C2O)c(=O)n1 (centres undefined),-9.61%
10,CC1(C(=O)O)CCCC1C(=O)O (centres undefined),0.951%
11,CC(C)=NNc1ncnc2nc[nH]c12,-8.04%
12,CC1CC2C3CCC4=CC(=O)C=CC4(C)C3(Cl)C(Cl)CC2(C)C1(O)C(=O)COP(=O)(O)O (centres undefined),10.3%
13,CC(CCN)(CCN)[N+](=O)[O-],-18.2%
14,CN1CCc2ccccc2C1Cc1ccccc1NC(=O)c1sc2ccccc2c1Cl (centres undefined),23.1% (active)
15,OC(CNc1ccccn1)c1ccccc1 (centres undefined),5.58%
16,CC12CC(=O)C3C(CCC4=CC(=O)CCC43C)C1CC=C2CC(=O)O (centres undefined),-16.4%
17,CC(CS(=O)(=O)Cc1ccccc1)C(N)=O (centres undefined),3.43%
18,CN1CCN(CN2C(=O)C3C4C=CC(C3C2=O)C2C3C(=O)N(CN5CCN(C)CC5)C(=O)C3C42)CC1 (centres undefined),2.12%
19,Oc1ccc(Cl)cc1Cc1cc(Cl)cc(Cc2cc(Cl)ccc2O)c1O,20.3% (active)
20,NC(=S)NN=Cc1c[nH]c2ccccc12,9.72%
21,N=C(N)SCc1cccc(-c2nc3ccccc3c(=O)o2)c1,-5.77%
22,O=C(O)C(CCc1ccccn1)c1ccccc1 (centres undefined),5.69%
23,O=C(O)C(Cc1cn[nH]n1)=NO,7.89%
24,O=C(O)CCC(C(=O)O)N1C(=O)C2C3CCC(C3)C2C1=O (centres undefined),7.54%
